Test results taken from PubChem BioAssay.
Records with an inconclusive call do not appear. The source made the active and inactive calls. Unless noted, no rule for the calls is given here.

Assays:
[1] = stimulators of insulin release from INS-1E, primary screen, cell-based, 5 mM glucose, NPC library (AID 1117329;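 active = compound raises insulin release from rat beta cells at 5 mM glucose, no numeric limit stated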); conditions: rat INS-1E insulin secretion, at 10 µM, stronger effect = higher value
[2] = growth inhibition of GSK3B-pretreated HCT116 cells – cell-based, CellTiter-Glo, 0.2 to 20 µM (AID 1117336;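 active = compounds lowering colon cancer cell viability after pretreatment blocking the GSK3B kinase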); conditions: HCT116 viability after GSK3B inhibitor, at 20 µM, stronger effect = higher value
[3] = inhibition of endothelial tube formation, primary screen, imaging, VEGF stimulated, CD31 staining, tube area, NPC library (AID 1117340;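 active = compound that reduces growth-factor-driven endothelial tube area in a mixed cell culture, no cutoff stated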); conditions: VEGF-stimulated ADSC/ECFC co-culture, at 10 µM, stronger effect = higher value
[4] = GLP1 release stimulators, primary, NCI-H716, NPC library (AID 1117341;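 active = compound raises GLP1 secretion from the human gut endocrine cells, with no numeric limit stated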); conditions: NCI-H716 cells, at 10 µM, stronger effect = higher value
[5] = HCT116 colon cancer cell growth inhibition, primary screen, CellTiter-Glo luminescence, NPC library (AID 1117342;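 active = compounds that lower survival of HCT116 colon cancer cells in the luminescence readout, no numeric limit stated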); conditions: at 20 µM (top of the series)
[6] = reduced SW480 viability measured with CellTiter-Glo, NPC library, primary (AID 1117343;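 active = compounds that lower viability of the colon cancer cells in the luminescence readout, with no numeric limit stated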); conditions: CellTiter-Glo luminescence; at 20 µM (top of the series)
[7] = NPC library primary testing for decreased DLD-1 cell viability via CellTiter-Glo (AID 1117346;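 active = compounds that lower survival of DLD-1 colon cancer cells in the luminescence readout, no cutoff given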); conditions: DLD-1 viability, CellTiter-Glo luminescence; at 20 µM (top of the series)
[8] = modulation of C. elegans fzo-1 (AID 1259413);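 also: fzo-1 mutant C. elegans worms in liquid wells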; conditions: C. elegans fzo-1 modulator screen, mean read-out; stronger effect = higher value
[9] = EMT-state selective cytotoxicity in co-culture – imaging, PC-3E GFP, TEM4-18 mCherry, primary screen (AID 1345086;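 active = compounds killing one labelled cell type while sparing the other, by normalised counts and ratio limits, not self-fluorescent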;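 as to all read-outs here: cells exposed to compound for 72 h before imaging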;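 as to red/green cell ratio (normalised): normalised mesenchymal count divided by normalised epithelial count so high means epithelial killing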); conditions: PC-3E GFP / TEM4-18 mCherry co-culture, imaging cell counts, at 1 µM; for red/green cell ratio (normalised): actives lie on both sides, counts scaled to control wells, 1 = unselective
[10] = test system: Aerobactin synthetase IucA (Klebsiella pneumoniae); assay: inhibition of K. pneumoniae IucA enzyme – biochemical, Tocris library, absorbance (AID 1345561); conditions: purified IucA enzyme assay, absorbance (OD) read-out; stronger effect = lower value;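 tested at 8 µM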;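 also: 100% = enzyme without compound and 0% = no enzyme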
[11] = viability loss in pontine glioma line – cell-based, SU-DIPG-XVII, MIPE5.0, CellTiter-Glo, qHTS, dose response (AID 1347060; cut-off not given, nearly all actives have AC50 up to about 26 µM); conditions: CellTiter-Glo ATP luminescence
[12] = viability loss in pontine glioma line – cell-based, SU-DIPG-XIII, MIPE4.0, CellTiter-Glo, qHTS, dose response (AID 1347061; cut-off not given, nearly all actives have AC50 up to about 37 µM;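 also: cells exposed to compound for 48 hours before readout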); conditions: CellTiter-Glo ATP luminescence
[13] = viability loss in pontine glioma line – cell-based, SU-DIPG-IV, MIPE4.0, CellTiter-Glo, qHTS, dose response (AID 1347063; cut-off not given, nearly all actives have AC50 up to about 30 µM;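 also: compound exposure lasted 48 hours before the viability readout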); conditions: CellTiter-Glo ATP luminescence
[14] = viability loss in pontine glioma line – cell-based, JHH-DIPG-1, MIPE4.0, CellTiter-Glo, qHTS, dose response (AID 1347062; cut-off not given, nearly all actives have AC50 up to about 27 µM); conditions: JHH-DIPG-1 viability, CellTiter-Glo ATP luminescence
[15] = viability loss in pontine glioma line – cell-based, SU-DIPG-XIII, MIPE5.0, CellTiter-Glo, qHTS, dose response (AID 1347064; cut-off not given, nearly all actives have AC50 up to about 23 µM); conditions: CellTiter-Glo ATP luminescence
[16] = measured here: epithelial PC-3E GFP cell survival
[17] = measured here: mesenchymal TEM4-18 mCherry cell survival

Compound	insulin secretion stimulation [1]	viability decrease [2]	tube area decrease [3]	GLP1 secretion stimulation [4]	inhibition of viability [5]	viability decrease (inhibition) [6]	viability decrease (inhibition) [7]	mean signal [8]	red/green cell ratio (normalised) [9]	normalised cell number [9, 16]	normalised cell number [9, 17]	remaining activity [10]	outcome [11]	outcome [12]	outcome [13]	outcome [14]	outcome [15]
OCc1cc(C(O)CNCCCCCCOCCCCc2ccccc2)ccc1O (stereo not drawn)	0.4% (inactive)	-73.1% (inactive)	27.2% (inactive)	-0.4% (inactive)	44.6% (inactive)	46.4% (inactive)	37.8% (inactive)	253 (inactive)	1.18 (inactive)	0.82	0.97	115% (inactive)					
CCOC(=O)c1ncn2c1CN(C)C(=O)c1cc(F)ccc1-2	1.6% (inactive)	-39.4% (inactive)	-3.4% (inactive)	0.1% (inactive)	0.15% (inactive)	17.1% (inactive)	4% (inactive)	276 (inactive)	0.89 (inactive)	0.95	0.84	110% (inactive)	inactive	inactive	inactive		
COc1cc2c(cc1OC)C(=O)C(CC1CCN(Cc3ccccc3)CC1)C2 (stereo not drawn)	1.25% (inactive)	22.6% (inactive)	17.7% (inactive)	6.3% (inactive)	49.6% (inactive)	69.8% (active)	38.5% (inactive)	214 (inactive)	1.04 (inactive)	1.04	1.09						
O=C(NCCN1CCOCC1)c1ccc(Cl)cc1	-2.6% (inactive)	-7.6% (inactive)	6% (inactive)	0.4% (inactive)	-2.6% (inactive)	35.1% (inactive)	-7.9% (inactive)	247 (inactive)	0.88 (inactive)	0.89	0.79						
CC[N+](C)(CC)CCOC(=O)C(O)(c1ccccc1)C1CCCCC1 (stereo not drawn)	-1.5% (inactive)	-16.6% (inactive)	-4.7% (inactive)	-3.3% (inactive)	0.4% (inactive)	0.8% (inactive)	-8.3% (inactive)	260 (inactive)	0.95 (inactive)	1.13	1.07						
COc1ccccc1N1CCN(CC(O)COc2cccc3ccccc23)CC1 (stereo not drawn)	0.4% (inactive)	0.8% (inactive)	35.4% (inactive)	10% (inactive)	64.7% (active)	92.1% (active)	59.3% (active)	202 (inactive)	0.7 (inactive)	1.13	0.8	100% (inactive)		inactive		inactive	
CC(=O)NS(=O)(=O)c1ccc(N)cc1	-1.9% (inactive)	-5.2% (inactive)	14.5% (inactive)	-1.7% (inactive)	1.2% (inactive)	-3.2% (inactive)	-1.3% (inactive)	275 (inactive)	1.56 (inactive)	0.84	1.31						
CC(C)NCC(O)COc1ccc(CCOCC2CC2)cc1 (stereo not drawn)	-1.4% (inactive)	-6.1% (inactive)	26% (inactive)	1.9% (inactive)	14.2% (inactive)	10.9% (inactive)	2.1% (inactive)	281 (inactive)	0.81 (inactive)	1.26	1.02	100% (inactive)	inactive	inactive	inactive	inactive	inactive
CC1CCN(CCCC(=O)c2ccc(F)cc2)CC1	8.9% (inactive)	5.7% (inactive)	10.4% (inactive)	-0.3% (inactive)	45.7% (inactive)	23.2% (inactive)	37.1% (inactive)	246 (inactive)	0.9 (inactive)	0.97	0.88	103% (inactive)					
CCc1oc2ccccc2c1C(=O)c1cc(Br)c(O)c(Br)c1	4.6% (inactive)	116% (active)	101% (active)	21.4% (active)	124% (active)	154% (active)	101% (active)	252 (inactive)	0.88 (inactive)	1.08	0.95						
Oc1ccc(C2CNCCc3c2cc(O)c(O)c3Cl)cc1 (stereo not drawn)	5.4% (inactive)	66.2% (active)	42.2% (active)	1% (inactive)	50.2% (active)	50.9% (active)	29.6% (inactive)	286 (inactive)	1.06 (inactive)	1.1	1.17	110% (inactive)	inactive	inactive		inactive	inactive
COc1ccc(C2CNC(=O)C2)cc1OC1CCCC1 (stereo not drawn)	0.8% (inactive)	23.9% (inactive)	1.1% (inactive)	4.4% (inactive)	13.6% (inactive)	88.4% (active)	29.1% (inactive)	251 (inactive)	0.93 (inactive)	1.05	0.97	98.4% (inactive)	inactive		inactive	inactive	inactive
CCOC(=O)C1=C(C)NC(C)=C(C(=O)OC)C1c1cccc(Cl)c1Cl (stereo not drawn)	3.1% (inactive)	113% (active)	58.1% (active)	5.3% (inactive)	110% (active)	139% (active)	95.6% (active)	217 (inactive)	1.08 (inactive)	1.11	1.2						
